# Measured values taken from PubChem BioAssay AID540335 (Broad Institute, 2011).
# In all, about 1,300 compounds went through this assay and about 270 (21%) were called active. The list is a sample of the results. Results with a measured potency or affinity are listed apart. Unmarked numbers belong to inactive results.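 Rule for the calls: active = dose-dependent rise or fall in viability, either side of zero, with half-maximal concentration at or below a set limit; inconclusive = flat curve at 30 to 70% viability loss, or poor fit; inactive = flat within 30% either way, or potency beyond limit.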
# Experiment: proliferation inhibition in MITF-low A375 cells – cell-based, cherry-pick samples, set 2, counter-screen for MITF modulator project, dose response (AID 540335);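 note: A375 human melanoma cells which do not depend on MITF; 0% = median of neutral control wells and 100% = double that signal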
# Settings: CellTiter-Glo ATP luminescence, 24 h; series mostly up to 35 µM; activity change, negative = decreased viability: at the top concentration
row,Compound,"activity change, negative = decreased viability [%]"
1,CCOC(=O)CSC1=NC(=O)/C(=C/c2ccc(OC)cc2)S1,-20.9
2,N/C(=N\OC(=O)c1ccc(Cl)cc1Cl)c1ccncc1,5.82
3,COCc1cc(C)nc2sc(C(=O)Nc3ccc(OC)cc3)c(N)c12,-2.81
4,O=C1c2ccccc2C(=O)N1CCOc1ccccc1,-1.42
5,CN1CCN(CCCOc2ccc(-c3ccccc3)cc2)CC1,-0.67
6,CN=c1scc(-c2ccccc2F)n1/N=C/c1ccc[nH]1,-31.4
7,Cc1ccc(NC(=O)CCC(=O)N/N=C/c2ccc([N+](=O)[O-])o2)cc1C,-3.7
8,CC1CC(C)C[N+](=C2C=C(N3CCCC3)CC(C)(C)C2)C1 (stereo unspecified),-15.3
9,O=C(Cn1cc(/C=C\[N+](=O)[O-])c2ccccc21)Nc1ccccc1,-0.096
10,Cc1ccc(NC(=O)c2ccc([N+](=O)[O-])o2)cc1S(=O)(=O)N1CCOCC1,13.3
11,COc1ccc2oc(C(=O)Nc3ccc(S(=O)(=O)N(C)C4CCN(C)CC4)cc3)c(C)c2c1,-26.3
12,CC(Oc1ccccc1)C(=O)Nc1nc(-c2ccccn2)cs1 (stereo unspecified),-9.16
13,C/C(=N\NC(=O)C(C)Oc1ccc([N+](=O)[O-])cc1)c1ccccn1 (stereo unspecified),-25.9
14,CC(C)C(=O)N1CCN(c2ccc(NC(=O)c3ccc([N+](=O)[O-])o3)cc2)CC1,17.6
15,CC(C)(C)NC(=O)CCN(/N=C/c1ccc([N+](=O)[O-])o1)C1=NS(=O)(=O)c2ccccc21,-15.5
16,Cc1c(N=C2C=CC(=O)c3ccccc32)c(=O)n(-c2ccccc2)n1C,-31
17,COc1cc(/C=N/NC(N)=O)c(Br)cc1OCC(=O)Nc1ccccc1C,-37.4
18,COc1ccc(S(=O)NC2CCCCC2)c(OC)c1C (stereo unspecified),-1.99
19,COc1cc(CN2CCC(Cc3ccccc3)CC2)cc(OC)c1OC,-6.84
20,O=C(c1nnsc1S(=O)(=O)c1ccc(Cl)cc1)N1CCOCC1,-5.83
21,Cc1cc(C)c[n+](C2=C([O-])c3ccccc3C(=O)/C2=N\S(=O)(=O)c2cccs2)c1,-36.8
22,O=C(CCl)Nc1cccc(Oc2ccccc2)c1,-29.8

row,Compound,"activity change, negative = decreased viability [%]"
1,CC(=O)N1CCc2c(sc(NC(=O)c3ccc([N+](=O)[O-])o3)c2C#N)C1,9.03
2,O=C(CC(=O)c1ccccc1)Nc1ccccn1,3.43
3,CN(c1cccc(NC(=O)COc2ccc(Cl)cc2Cl)c1)S(C)(=O)=O,-2.24
4,O=C1Nc2ccc(Br)cc2/C1=C/C(=O)c1ccc2c(c1)OCO2,20.9
5,COc1ccc(/C=N/Nc2cc(C)nc(-n3nc(C)cc3C)n2)c(OC)c1,-25.2
6,Cc1ccc(S(=O)(=O)/N=C2\C(=O)c3ccccc3C([O-])=C2n2cc[n+](CCC(C)C)c2)cc1,-33.9
7,CCC(=O)N1CCN(c2ccc(NC(=O)c3ccc([N+](=O)[O-])o3)cc2)CC1,8.91
8,CCN(CC)CCNC(=O)c1c(C)n(-c2ccccc2)c2cc(Br)c(OC)cc12,-49.1
9,O=C(Cn1ncc(Cl)c(Cl)c1=O)N1CCN(Cc2ccccc2)CC1,62.3
10,O=C(Cn1ncc(Cl)c(Cl)c1=O)c1ccc(Cl)cc1,84.6
11,O=C(COC(=O)CCN1C(=O)/C(=C\C=C\c2ccccc2)SC1=S)Nc1cc(F)ccc1F,0.586
12,CC(C)(C)c1ccc(C(=O)Nc2sc3c(c2C(=O)O)CCC3)cc1,-11.3
13,CCN1/C(=C/c2cc[n+](C)cc2)C=Cc2cc(C)ccc21,-23.4
14,O=C(Nc1ccc(F)cc1F)c1cc2ccccc2oc1=O,-5.16
15,CC1CCC/C=C/C(=O)c2c(O)cc(O)cc2CC(=O)O1 (stereo unspecified),10.8
16,COc1ccc(C(=O)/C=C/C(=O)N(CC(=O)NC2CCCCC2)Cc2ccccc2OC)c(O)c1,-5.15
17,O=C1CCC2S/C(=C/Nc3ccc(C(F)(F)F)cc3)C(=O)N12 (stereo unspecified),15.7
18,CCCC(=O)N1CCN(c2ccc(NC(=O)c3ccc([N+](=O)[O-])o3)cc2Cl)CC1,27.2
19,COc1ccc(NC(=O)CCC(=O)N/N=C/c2ccc([N+](=O)[O-])s2)cc1,-23.2
20,CCCCNC(=O)Nc1ccc(C2SCCS2)cc1,-14.6
21,O=C(Nc1ccccn1)c1ccc(Br)s1,-8.96
22,N=c1n(CC(=O)c2ccc(Br)cc2)c2ccccc2n1Cc1ccccc1,-96.7

row,Compound,"activity change, negative = decreased viability [%]"
1,O=C(N/N=C/c1ccc([N+](=O)[O-])s1)c1cccc(Br)c1,-11.5
2,Cc1ccc(NCC(=O)N/N=C\c2ccc([N+](=O)[O-])o2)cc1,-7.59
3,Cc1c(C(=O)Nc2ccc(S(=O)(=O)N(C)C3CCN(C)CC3)cc2)oc2c(Cl)cccc12,-68.5
4,COc1cc(SC)ccc1C(=O)Nc1ccc(Br)cn1,-6.11
5,COc1cc(SC)ccc1C(=O)Nc1ncc(C)s1,-13.6
6,O=C(CNC(=O)c1ccccc1)N/N=C/c1ccc([N+](=O)[O-])s1,-17.8
7,O=C(Nc1cccc(S(=O)(=O)N2CCCCC2)c1)c1ccc([N+](=O)[O-])o1,-10.1
8,Cc1nc2ccccn2c1C(=O)N/N=C/c1ccc([N+](=O)[O-])o1,-19.2
9,Cc1nc(SCC(=O)Nc2ccc(CN3CCCC3)cc2)c2c(C)c(C)sc2n1,-4.46
10,Cc1ccc2oc(C(Cl)(Cl)Cl)cc(=O)c2c1,-16.5
11,CCN(CC)S(=O)(=O)c1ccc(N2CCCC2)c(NC(=O)c2ccc([N+](=O)[O-])o2)c1,-10.5
12,O=C(Nc1cccnc1Cl)c1cc(-c2ccco2)on1,7.02
13,O=C(Nc1ccc(N2CCN(C(=O)c3ccccc3)CC2)cc1)c1ccc([N+](=O)[O-])o1,37.8
14,O=C(CCl)N1CCN(S(=O)(=O)c2ccc3c(c2)CCC3)CC1,-14
15,Cc1cc(C)c2c(N)c(C(=O)Nc3ncc(C)s3)sc2n1,-18.7
16,O=C(Nc1ccccc1)NN(C(=O)CCl)c1ccccc1,-6.28
17,O=C(CCl)N(c1ccccc1)c1c[nH]c2ccccc12,-4.62
18,N#C/C(=C\c1ccc(OCc2ccc(C(=O)O)cc2)cc1)C(=O)N1CCOCC1,-3.63
19,O=C(C#Cc1ccccc1)c1cccc([N+](=O)[O-])c1,3.14
20,COc1ccc(C)cc1Nc1nc(N)c2cc(OC)c(OC)cc2n1,-21.9
21,COc1cccc(-c2ccc3c(N)c(C(=O)NC4CC4)sc3n2)c1,13.8
22,O=C(O)c1ccc(C(=O)Nc2ccc(F)cc2)cc1,-13.5

row,Compound,"activity change, negative = decreased viability [%]"
1,O=C(Nc1ccc([N+](=O)[O-])cc1)c1ccccc1,-0.714
2,Cn1cc([N+](=O)[O-])c(C(=O)Nc2nc(-c3ccc(Cl)cc3)cs2)n1,-6.64
3,COc1ccc(C(NC(C)=O)c2ccc3cccnc3c2O)c(OC)c1 (stereo unspecified),-33.9
4,COc1cc(OC)cc(C(=O)Nc2ccc3c(c2)OCCO3)c1,-32.1
5,COc1cccc(NC(=O)Nc2cccc(C(=O)O)c2)c1,1.68
6,COC(=O)CCS(=O)(=O)c1nc(-c2ccccc2)cc(C(F)(F)F)n1,47.7
7,Cc1nc(C)c(C(=O)N/N=C/c2cc(Br)ccc2O)s1,-27.5
8,O=C(N/N=C/c1cccc2cccnc12)c1ccccc1O,-38
9,Cc1ccc(C#CC[N+]2(CC#Cc3ccc(C)cc3)CCCCC2)cc1,-31.7
10,O=C(Nc1nc(-c2ccccn2)cs1)c1ccc([N+](=O)[O-])o1,-35.5
11,CS(=O)(=O)N1CCN(c2ccc(NC(=O)c3ccc([N+](=O)[O-])o3)cc2)CC1,4.88
12,Cc1cccc(NC(=O)c2ccc([N+](=O)[O-])o2)c1C,-10.1
13,COc1cc(/C=N/N=C(N)N)ccc1OCc1ccc(Cl)cc1,-96.4
14,Cc1cc(NC(=O)c2ccc([N+](=O)[O-])o2)ccc1NC(=O)c1ccco1,-30.9
15,COc1ccccc1NS(=O)(=O)c1cc(NC(=O)c2ccc(Cl)nc2)ccc1Cl,-3.13
16,CCCCNc1nc(=S)n(-c2ccccc2)c(C)c1C(C)=O,8.62
17,CC(=O)Nc1ccc2c(c1)ncn2-c1ccccc1,8.14
18,CC(=O)Nc1ccc(-c2nc3ccccc3o2)cc1,8.49
19,Cn1nc([N+](=O)[O-])nc1S(C)(=O)=O,-14.2
20,CS(=O)(=O)c1ncc(Cl)c(C(=O)Nc2ccc(N3CCOCC3)cc2)n1,-15.9
21,O=C(c1ccc(S(=O)(=O)Cc2ccccc2Cl)c([N+](=O)[O-])c1)N1CCN(c2ccccn2)CC1,-4.16
22,O=C(Cc1ccc2c(c1)OCO2)NN=Cc1ccc([N+](=O)[O-])o1,-3.36

row,Compound,"activity change, negative = decreased viability [%]"
1,Cn1nnnc1Sc1ncnc2scc(-c3cccs3)c12,6.26
2,O=C(NC1CCCC(C(F)(F)F)C1)c1ccc([N+](=O)[O-])o1 (stereo unspecified),18.6
3,CCCN1CCC(NCc2cn(C)nc2-c2ccc(Oc3ccccc3)cc2)CC1,-5.6
4,CC(O)CNC(=O)C1CCN(Cc2ccc(OCc3ccccc3)cc2)CC1 (stereo unspecified),1.88
5,O=C(O)c1ccc(N/N=C/c2ccc3nccnc3c2)cc1,-35.1
6,CCOCCCNC(=O)/C(C#N)=C/c1ccc([N+](=O)[O-])o1,4.45
7,Cc1ccc(-c2nc(C(=O)NCCCN(C)C)cc3c2[nH]c2ccccc23)cc1,-4.39
8,Cc1ccc(C(=O)N/C(=C\c2ccc(-c3ccccc3[N+](=O)[O-])o2)C(=O)NCCN(C)C)cc1,-8.4
9,CN(C)CCCNC(=O)/C(=C\c1ccc(-c2ccc(Br)cc2)o1)NC(=O)c1ccccc1,-70.8
10,CCN(CC)CCC(=O)N1C/C(=C/c2ccccc2)C(=O)/C(=C\c2ccccc2)C1,71.7
11,COc1cc(NC(=O)COc2ccccc2[N+](=O)[O-])ccc1NC(=O)c1cccs1,-36.8
12,O=C(Cn1ncc(Cl)c(Cl)c1=O)Nc1ccc2c(c1)OCO2,26.9
13,O=C(c1ccccc1)c1cc(Cl)ccc1N1C(=O)C=CC1=O,-30.6
14,O=C(N/N=C/c1ccc([N+](=O)[O-])o1)c1ccc(O)cc1,-17.7
15,Cc1cc(Sc2ncnc(N)c2[N+](=O)[O-])ncn1,-35.7
16,COc1cccc2sc(N3CCN(C(=O)c4ccc([N+](=O)[O-])o4)CC3)nc12,-6.34
17,Cc1cccc2sc(N(CCCN(C)C)C(=O)c3nc4ccccc4s3)nc12,-16.6
18,CN(C)c1ccc(C2=NOC(CN3C(=O)c4ccccc4S3(=O)=O)C2)cc1 (stereo unspecified),1.39
